Values joined by “and” are separate entries in the source; they are usually repeats but may differ in a detail not shown here. Equal entries are not always repeated. Records with an inconclusive call do not appear. More than one record can exist for a structure, and the calls need not agree. Active and inactive are the calls of the source. Unless noted, calls follow the shape of the dose curve; as a rule, active = well fitted curve in the direction sought with a large enough effect in the repeat runs; inconclusive = weak or mixed curves; inactive = no such curve, though single readings can be large; an effect the other way counts as inactive or inconclusive.
What was measured:
[1] = qHTS assay to test for compound auto fluorescence at 535 nm (green) in HEK293 cells (AID 720680)
[2] = qHTS assay to test for compound auto fluorescence at 460 nm (blue) in HEK293 cell free culture (AID 720681)
Method in brief: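 Test compounds were pinned into cell-free culture medium (DMEM with 10% FBS) and fluorescence was read directly at Ex/Em 405/460 nm. Signals were expressed as fluorescence equivalents of triamterene, with DMSO vehicle as control.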

[3] = qHTS assay to test for compound auto fluorescence at 535 nm (green) in HEK293 cell free culture (AID 720682)
Method in brief: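 Green-channel intensity (Ex/Em 485/535 nm) was recorded from compound-treated wells containing only DMEM with 10% FBS. Fluorescein provided the equivalency standard.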

[4] = qHTS assay to test for compound auto fluorescence at 590 nm (red) in HEK293 cell free culture (AID 720683)
Method in brief: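 Tox21 10K library compounds were pinned into cell-free DMEM with 10% FBS and fluorescence was read at excitation 540 nm. Activity is expressed as Rose Bengal sodium equivalency.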

[5] = qHTS assay to test for compound auto fluorescence at 590 nm (red) in HepG2 cell free culture (AID 720684)
Method in brief: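 Measured in medium alone (MEM containing 10% FBS) following pintool addition of compound; emission at 590 nm with 540 nm excitation, referenced to Rose Bengal sodium.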

[6] = qHTS assay to test for compound auto fluorescence at 460 nm (blue) in HepG2 cell free culture (AID 720685)
Method in brief: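 Compound (23 nL) or DMSO pinned into cell-free MEM with 10% FBS; blue fluorescence read at 405/460 nm excitation/emission, expressed as auto-fluorescence equivalency to triamterene.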

[7] = qHTS assay to test for compound auto fluorescence at 535 nm (green) in HepG2 cell free culture (AID 720686)
[8] = qHTS assay to identify small molecule antagonists of the glucocorticoid receptor (GR) signaling pathway - cell viability counter screen (AID 720693); also: nearly all actives have a fitted effect of over 55% in size
[9] = qHTS assay for identifying genotoxic compounds that show differential cytotoxicity against isogenic chicken DT40 cell lines with known DNA damage response pathways - wild type cell line (AID 743012); also: nearly all actives have a fitted effect of over 60% in size; also: potency is read from the fitted curve at half-maximal effect
Method in brief: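 First, wild type DT40 cells were plated at 300 per well and equilibrated about 0.5 h at 37 C/5% CO2. Next, compounds in DMSO were added and exposure lasted 40 h. Finally, CellTiter-Glo was added for 30 min at room temperature and luminescence recorded.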

[10] = qHTS assay for identifying genotoxic compounds that show differential cytotoxicity against isogenic chicken DT40 cell lines with known DNA damage response pathways - Rad54/Ku70 mutant cell line (AID 743015); also: nearly all actives have a fitted effect of over 60% in size; also: potency is read from the fitted curve at half-maximal effect
[11] = qHTS assay to identify small molecule antagonists of the androgen receptor (AR) signaling pathway - cell viability counter screen (AID 743033; also: nearly all actives have a fitted effect of over 45% in size; also: potency is read from the fitted curve at half-maximal effect)
[12] = biological target: Androgen receptor (Homo sapiens) (UniProt P10275); test: qHTS assay to identify small molecule antagonists of the androgen receptor (AR) signaling pathway (AID 743035; active = well fitted inhibition curve with a large enough effect in the signal ratio in the repeat runs, not every such curve was filed as active; the % refers to the signal ratio)
Method in brief: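 Beta-lactamase FRET read (2 h RT incubation with LiveBLAzer B/G) following 16 h of compound plus R1881 treatment of AR-UAS-bla HEK293 cells, which had been pre-incubated 4 h at 37C.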

[13] = biological target: Androgen receptor (Homo sapiens) (UniProt P10275); test: qHTS assay to identify small molecule agonists of the androgen receptor (AR) signaling pathway (AID 743036; active = well fitted activation curve with a large enough effect in the signal ratio in the repeat runs, with a control signal flat, not every such curve was filed as active; the % refers to the signal ratio)
Method in brief: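 Cell-based FRET reporter assay: HEK293 line with a UAS-beta-lactamase construct, compounds added in DMSO, 16 h exposure at 37C, then 2 h substrate step at room temperature and fluorescence intensity read.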

[14] = biological target: Androgen receptor (Homo sapiens) (UniProt P10275); test: qHTS assay to identify small molecule agonists of the androgen receptor (AR) signaling pathway using the MDA cell line (AID 743040; also: nearly all actives have a fitted effect of over 20% in size)
Method in brief: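 Luminescence from ONE-Glo, read after 30 min at room temperature, reflects MMTV-driven luciferase in MDA-kb2 cells (AR- and GR-responsive). Treatment lasted 16 h at 37C, 0% CO2.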

[15] = qHTS assay to identify small molecule antagonists of the androgen receptor (AR) signaling pathway using the MDA cell line - cell viability counter screen (AID 743041; also: nearly all actives have a fitted effect of over 45% in size)
Method in brief: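 Viability counter screen run alongside the AR antagonist reporter: cells seeded 5 h before compound, R1881 added, 16 h incubation at 37C without CO2, fluorescent CellTiter-Fluor signal quantified.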

[16] = biological target: Androgen receptor (Homo sapiens) (UniProt P10275); test: qHTS assay to identify small molecule antagonists of the androgen receptor (AR) signaling pathway using the MDA cell line (AID 743042; also: nearly all actives have a fitted effect of over 55% in size)
Method in brief: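 MDA-kb2 cells (human breast carcinoma, stably carrying an MMTV-luciferase reporter responsive to AR and GR) were plated at 3,000 cells/well and preincubated 5 hr at 37C, then given compound plus R1881 agonist for 16 h. ONE-Glo luminescence was read.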

[17] = biological target: Glucocorticoid receptor (Homo sapiens) (UniProt P04150); test: qHTS assay to identify small molecule agonists of the glucocorticoid receptor (GR) signaling pathway (AID 720691; active = well fitted activation curve with a large enough effect in the signal ratio in the repeat runs, not every such curve was filed as active; the % refers to the signal ratio)
Method in brief: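 qHTS in GR-bla HeLa cells: 4 h settling at 37 C/5% CO2, 18 h compound incubation at 37 C, 2 h LiveBLAzer B/G FRET substrate at room temperature, fluorescence intensity measured.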

[18] = qHTS assay for identifying genotoxic compounds that show differential cytotoxicity against isogenic chicken DT40 cell lines with known DNA damage response pathways - Rev3 mutant cell line (AID 743014); also: nearly all actives have a fitted effect of over 55% in size; also: potency is read from the fitted curve at half-maximal effect
[19] = biological target: Glucocorticoid receptor (Homo sapiens) (UniProt P04150); test: qHTS assay to identify small molecule antagonists of the glucocorticoid receptor (GR) signaling pathway (AID 720692; active = well fitted inhibition curve with a large enough effect in the signal ratio in the repeat runs, not every such curve was filed as active; the % refers to the signal ratio; also: potency is read from the fitted curve at half-maximal effect)
Method in brief: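 Inhibition of glucocorticoid signalling is measured in HeLa cells with a GRE-controlled beta-lactamase reporter; cells are co-treated with compound and 5 nM dexamethasone (final) for 18 h before FRET substrate readout.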

[20] = qHTS assay to test for compound auto fluorescence at 460 nm (blue) in HepG2 cells (AID 720687)
Method in brief: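 Cells (2,000/well in MEM with 10% FBS) attached overnight at 37 C, then were exposed to compound or DMSO for 1 hr at 37 C, 5% CO2. Fluorescence read at Ex/Em 405/460 nm, expressed as triamterene-equivalent signal.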
% is scaled to controls: 0 for no effect and ±100 for the full control effect.

Androgen receptor (Homo sapiens), sequence (P10275 whole entry, looked up): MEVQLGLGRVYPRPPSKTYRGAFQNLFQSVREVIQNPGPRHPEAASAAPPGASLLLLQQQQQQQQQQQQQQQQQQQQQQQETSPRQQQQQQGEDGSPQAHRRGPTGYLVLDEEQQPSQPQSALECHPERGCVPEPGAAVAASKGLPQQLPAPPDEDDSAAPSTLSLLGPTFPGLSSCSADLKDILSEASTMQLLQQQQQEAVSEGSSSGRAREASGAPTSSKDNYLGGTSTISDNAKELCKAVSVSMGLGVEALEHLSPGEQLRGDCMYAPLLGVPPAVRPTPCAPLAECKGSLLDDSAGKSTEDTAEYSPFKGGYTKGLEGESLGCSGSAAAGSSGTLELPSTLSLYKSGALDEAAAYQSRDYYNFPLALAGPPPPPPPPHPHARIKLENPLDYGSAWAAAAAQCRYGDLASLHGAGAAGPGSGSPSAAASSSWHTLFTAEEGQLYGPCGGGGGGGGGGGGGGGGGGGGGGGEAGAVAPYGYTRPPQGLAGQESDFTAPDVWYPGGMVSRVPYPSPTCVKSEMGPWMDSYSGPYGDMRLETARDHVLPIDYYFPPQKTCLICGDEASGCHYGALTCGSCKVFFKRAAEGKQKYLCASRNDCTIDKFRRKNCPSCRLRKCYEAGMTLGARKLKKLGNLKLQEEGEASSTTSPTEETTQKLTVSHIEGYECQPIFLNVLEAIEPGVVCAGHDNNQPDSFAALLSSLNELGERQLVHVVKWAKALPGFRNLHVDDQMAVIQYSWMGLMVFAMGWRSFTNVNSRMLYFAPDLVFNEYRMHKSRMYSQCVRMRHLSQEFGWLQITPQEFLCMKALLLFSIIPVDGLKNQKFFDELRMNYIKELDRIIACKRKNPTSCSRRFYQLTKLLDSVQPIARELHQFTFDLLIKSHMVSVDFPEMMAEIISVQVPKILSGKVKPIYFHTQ
Glucocorticoid receptor (Homo sapiens), sequence (P04150 whole entry, looked up): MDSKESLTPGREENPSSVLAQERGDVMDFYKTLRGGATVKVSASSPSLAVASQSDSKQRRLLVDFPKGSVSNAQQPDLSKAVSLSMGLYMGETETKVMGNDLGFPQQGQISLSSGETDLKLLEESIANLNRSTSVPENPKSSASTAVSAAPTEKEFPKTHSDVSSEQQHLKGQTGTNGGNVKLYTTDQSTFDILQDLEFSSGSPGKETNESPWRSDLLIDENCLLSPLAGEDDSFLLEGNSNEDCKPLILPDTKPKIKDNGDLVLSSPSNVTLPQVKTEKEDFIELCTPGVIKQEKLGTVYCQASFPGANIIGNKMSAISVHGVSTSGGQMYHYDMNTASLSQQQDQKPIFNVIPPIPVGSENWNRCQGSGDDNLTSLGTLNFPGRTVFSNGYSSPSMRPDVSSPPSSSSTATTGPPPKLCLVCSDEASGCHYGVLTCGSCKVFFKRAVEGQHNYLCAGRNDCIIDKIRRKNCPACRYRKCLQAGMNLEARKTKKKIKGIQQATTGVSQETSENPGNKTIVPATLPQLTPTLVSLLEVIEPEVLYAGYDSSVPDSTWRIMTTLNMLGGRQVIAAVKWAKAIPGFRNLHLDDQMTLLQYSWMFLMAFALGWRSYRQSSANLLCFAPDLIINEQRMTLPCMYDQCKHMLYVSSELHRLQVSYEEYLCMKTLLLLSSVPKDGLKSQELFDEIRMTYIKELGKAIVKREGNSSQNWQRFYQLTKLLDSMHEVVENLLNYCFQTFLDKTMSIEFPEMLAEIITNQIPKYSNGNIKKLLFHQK

Cc1cccc(C(=O)O)c1
inactive: Potency [1] | outcome [2] | Potency [3] | Potency [4] | Potency [5] | outcome [6] | Potency [7] | Potency [8] | Potency [9] | Potency [10] | Potency [11] | Potency [12] | outcome [13] | Potency [14] | Potency [15] | Potency [16]

Cn1cnc([N+](=O)[O-])c1Sc1ncnc2nc[nH]c12
inactive: Potency [1] | outcome [2] | Potency [3] | Potency [4] | Potency [5] | outcome [6] | Potency [7] | Potency [17] | Potency [9] | Potency [11] | Potency [15]
inactive and 52.6 µM (active): Potency [18]

Nc1ncnc2nc[nH]c12
inactive: Potency [1] | outcome [2] | Potency [3] | Potency [4] | Potency [5] | outcome [6] | Potency [7] | Potency [17] | Potency [19] | Potency [9] | Potency [18] | Potency [10] | Potency [11] | Potency [15]

Nc1ccc(Nc2ccccc2)cc1
active: Potency [9] 30.6 µM | Potency [18] 67.8 µM and 54.5 µM and 34.4 µM | Potency [10] 54.5 µM and 43.3 µM
inactive: Potency [1] | outcome [2] | Potency [3] | Potency [4] | Potency [5] | outcome [6] | Potency [7] | Potency [17] | Potency [8] | Potency [11] | Potency [15]

COc1ccc(OC)c(C(O)CNC(=O)CN)c1 (stereo not given)
inactive: Potency [1] | outcome [2] | Potency [3] | Potency [4] | Potency [5] | outcome [6] | Potency [7] | Potency [17] | Potency [19] | Potency [8] | Potency [9] | Potency [10] | Potency [11] | Potency [15]

COC(=O)c1ccccc1
inactive: Potency [1] | outcome [2] | Potency [3] | Potency [4] | Potency [5] | outcome [6] | Potency [7] | Potency [9] | Potency [18] | Potency [10] | Potency [11] | Potency [15]

c1ccc(Nc2ccccc2)cc1
active: Potency [9] 61.1 µM
inactive: Potency [1] | outcome [2] | Potency [3] | Potency [4] | Potency [5] | outcome [6] | Potency [7] | Potency [10] | Potency [11] | Potency [15]

O=C=Nc1ccc(Cc2ccc(N=C=O)cc2)cc1
10.7 µM (active) and inactive: Potency [18]
21.3 µM (active) and inactive: Potency [9]
inactive: Potency [1] | outcome [2] | Potency [3] | Potency [4] | Potency [5] | outcome [6] | Potency [7] | Potency [17] | Potency [19] | Potency [8] | Potency [10] | Potency [11] | Potency [15]

Clc1nc(Cl)c(Cl)c(Cl)c1Cl
inactive: Potency [1] | outcome [2] | Potency [3] | Potency [4] | Potency [5] | outcome [6] | Potency [7] | Potency [17] | Potency [8] | Potency [9] | Potency [18] | Potency [11] | Potency [15]
active: Potency [19] 15.6 µM and 24.5 µM

CC(C)=CCC/C(C)=C\CO
inactive: Potency [1] | outcome [2] | Potency [3] | Potency [4] | Potency [5] | outcome [6] | Potency [7] | Potency [17] | Potency [19] | Potency [11] | outcome [13] | Potency [15]

CC(C(=O)O)c1cccc(C(=O)c2ccccc2)c1 (stereo not given)
inactive: Potency [1] | outcome [2] | Potency [3] | Potency [4] | Potency [5] | outcome [6] | Potency [7] | Potency [8] | Potency [9] | Potency [18] | Potency [11] | Potency [15]

CC(=O)O[C@]1(C(C)=O)CC[C@H]2[C@@H]3C=C(Cl)C4=CC(=O)[C@@H]5C[C@@H]5[C@]4(C)[C@H]3CC[C@@]21C
inactive and 19.5 µM (active): Potency [11]
active: Potency [9] 13.3 µM and 12.2 µM and 19.3 µM | Potency [10] 23.7 µM and 7.69 µM and 21.7 µM
inactive: Potency [1] | outcome [2] | Potency [3] | Potency [4] | Potency [5] | outcome [6] | Potency [7] | Potency [15]

Nc1ccccc1N
inactive: Potency [1] | outcome [2] | Potency [3] | Potency [4] | Potency [5] | outcome [6] | Potency [17] | Potency [8] | Potency [11] | Potency [15]
active: Potency [9] 3.86 µM | Potency [18] 31.4 µM and 10.3 µM | Potency [10] 62.6 µM and 9.15 µM

CN(C)c1nc(N(C)C)nc(N(C)C)n1
inactive: fluorescence, % of fluorescein [1] 0.0818% [at 18.6 µM] and -0.032% [at 3.72 µM] | fluorescence, % of fluorescent control [2] 0.0543% [at 18.6 µM] and 0.0026% [at 3.72 µM] | fluorescence, % of fluorescent control [4] -0.0465% [at 18.6 µM] and -0.254% [at 3.72 µM] | fluorescence, % of Rose Bengal [5] 0.0258% [at 18.6 µM] and 0.364% [at 3.72 µM] | fluorescence, % of fluorescent control [6] 0.0368% [at 18.6 µM] and -0.0793% [at 3.72 µM] | fluorescence, % of fluorescein control [7] -0.0261% [at 18.6 µM] and -0.0181% [at 3.72 µM] | fluorescence, % of fluorescent control [20] 0.0942% [at 18.6 µM] and -0.004% [at 3.72 µM] | Potency [17] | Potency [19] | Potency [9] | activity change, negative = cytotoxicity [10] 0.358% [at 8.55 µM] | Potency [11] | Potency [15]

Cc1ccc2c(n1)Oc1ccc(C(C)C(=O)OCC(=O)N(C)C)cc1C2 (stereo not given)
active: Potency [9] 26.6 µM
inactive: Potency [1] | outcome [2] | Potency [3] | Potency [4] | Potency [5] | outcome [6] | Potency [7] | Potency [17] | Potency [19] | Potency [8] | Potency [18] | Potency [11] | Potency [12] | outcome [13] | Potency [15] | Potency [16]

From PubChem BioAssay (Tox21)
